# Laboratory results from PubChem BioAssay AID651965 (National Center for Advancing Translational Sciences (NCATS), 2013).
# The campaign covered roughly 340,000 compounds. About 6,400 (1.9%) were called active. Another 4% or so got no clear call; they are omitted. For the sample, actives were picked, then their nearest neighbours and some compounds at random. Unmarked numbers belong to inactive results. Calls follow the shape of the dose curve; as a rule, active = well fitted falling curve with a large enough effect; inconclusive = small, poorly fitted or top-dose-only effect; inactive = no such curve, though single readings can be large or run the other way.
# Target: ATP-dependent Clp protease proteolytic subunit (Bacillus subtilis (strain 168)) (UniProt P80244)
# Assay: qHTS Assay for Activators of ClpP; also: the source files actives as falling curves though it sought activators and does not explain the sign; nearly all actives have a fitted effect of over 65% in size
# Conditions: purified B. subtilis ClpP, FRET peptide cleavage, 20 min; series mostly up to 57.5 µM; activity change, negative = active: at the top concentration
# In short: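 FRET quenching reversal measured ClpP activation: 10 microg/mL B. subtilis ClpP at pH 8 with the FRET-FV decapeptide, read at 430 nm after 320 nm excitation. The 20-min minus 0-min signal was scaled between DMSO/no-enzyme wells and ADEP (5.8 microM final).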
# Potency is read from the fitted curve at half-maximal effect.
# Chain of ATP-dependent Clp protease proteolytic subunit (Bacillus subtilis (strain 168)) (P80244 whole entry, looked up): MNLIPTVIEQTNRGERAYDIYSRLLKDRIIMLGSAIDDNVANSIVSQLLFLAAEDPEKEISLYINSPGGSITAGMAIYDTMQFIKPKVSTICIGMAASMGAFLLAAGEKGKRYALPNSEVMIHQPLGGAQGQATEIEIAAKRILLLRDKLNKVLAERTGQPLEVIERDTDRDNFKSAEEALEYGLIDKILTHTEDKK
SMILES,"activity change, negative = active [%]",Potency
COc1cc2[nH]c(C)c(CCN3CCN(c4ccccc4)CC3)c2cc1OC,-28.6,–
COc1ccc(C(C)(O)c2nc(-c3cc(F)cc(F)c3)cs2)cc1 (stereo not drawn),0.362,–
c1ccc(-c2ccnc3nc(-n4cccc4)nn23)cc1,–,1.78 µM (active)
Cn1ncc(Br)c1C(=O)NCc1cccs1,2.03,–
O=C(Nc1ccc2nc(SCC(=O)N3CCCc4ccccc43)sc2c1)c1ccc(F)cc1,–,28.2 µM (active)
Nc1[nH]c(C(=O)c2ccccc2)c(-c2ccncc2)c1C(=O)NCc1cccc2ccccc12,0.831,–
Cc1occc1C(=O)Nc1cccc(S(=O)(=O)N2CCOCC2)c1,1.54,–
C=CCc1cccc2cc(C(=O)OCC)c(=O)oc12,–,35.5 µM (active)
COc1ccc2c(c1)C(C)=CC(C)(C)N2C(=O)Nc1ccccc1,–,28.2 µM (active)
CC(C)c1cc(Cn2c3ccccc3c(=O)n2C(C)Cn2cc(C3CC3)nn2)on1 (stereo not drawn),4.78,–
Cc1ccc2nc(-c3ccccc3)c(CC3CCCCC3)n2c1,-17.3,–
CN1OC[C@@H]2CN(C(=O)C(C)(C)C)[C@H](c3ccc(-n4ccnc4)cc3)C[C@@H]21,-0.0839,–
O=C(Nc1ccc(F)cc1)C(CCc1ccccc1)N1CCN(CC(=O)N2CCCC2)CC1 (stereo not drawn),1.39,–
CCn1c(=O)c2cc(C(=O)Nc3cccc(C(C)=O)c3)sc2c2ccccc21,-5.57,–
COc1ccc(C(C)(O)c2nc(-c3ccc(C)c(C)c3)cs2)cc1 (stereo not drawn),-3.11,–
CCOC(=O)c1cc2cc(C)ccc2[nH]1,–,14.1 µM (active)
O=C(COC(=O)c1ccc(F)cc1)Nc1ccc2c(c1)OCO2,-1.94,–
COc1cc2ccc(C(C)=O)c(O)c2cc1OC,3.45,–
COc1cccc(-c2cnc3c(NC(C)=O)cc(-c4cc(F)ccc4OC)cn23)c1,-4.6,–
NNC(=O)C1CCCn2c1nc1sc3c(c1c2=O)CCCC3 (stereo not drawn),-3.47,–
O=C(CSc1nnc(-c2ccc(NS(=O)(=O)c3ccccc3)cc2)o1)NCC1CCCO1 (stereo not drawn),-5.44,–
CCOCCCNC(=O)c1cn(CC)c2ccc(S(=O)(=O)N3CCc4ccccc4C3)cc2c1=O,-0.751,–
Cc1nc2c(c(C)nn2-c2ccccc2)c(C)c1C,-0.788,–
COc1ccc(-c2csc(C(O)c3cccc(Cl)c3)n2)cn1 (stereo not drawn),-0.133,–
COc1ccc(CCc2nc(-c3cccs3)no2)cc1,-0.0517,–
CC(C)(C)Cc1c(C2CCCCC2)nc2ccc(Br)cn12,-1.44,–
CC(=O)Nc1cnc(-c2ccc(O)cc2C)cn1,-2.26,–
CCCC1OC23CCCCC2C(C#N)(C#N)C1(C#N)C(=N)O3 (stereo not drawn),–,20 µM (active)
